Test results published in ChEMBL document CHEMBL3433997, “St. Jude Leishmania screening dataset” (2016).

What was measured:
Assay type in all cases: functional
[1] = molecular target: Solute carrier family 2, facilitated glucose transporter member 1 (Homo sapiens) (UniProt P11166); assay: ST_JUDE_LEISH: Cytotoxicity at 2uM final concentration against transgenic Leishmania Mexicana promastigotes LmGLUT1 that are glucose transport deficient and complemented with the human glucose transporter GLUT1. Activity is measured by DNA content using SYBR green in vitro
Chain of Solute carrier family 2, facilitated glucose transporter member 1 (Homo sapiens) (P11166 whole entry): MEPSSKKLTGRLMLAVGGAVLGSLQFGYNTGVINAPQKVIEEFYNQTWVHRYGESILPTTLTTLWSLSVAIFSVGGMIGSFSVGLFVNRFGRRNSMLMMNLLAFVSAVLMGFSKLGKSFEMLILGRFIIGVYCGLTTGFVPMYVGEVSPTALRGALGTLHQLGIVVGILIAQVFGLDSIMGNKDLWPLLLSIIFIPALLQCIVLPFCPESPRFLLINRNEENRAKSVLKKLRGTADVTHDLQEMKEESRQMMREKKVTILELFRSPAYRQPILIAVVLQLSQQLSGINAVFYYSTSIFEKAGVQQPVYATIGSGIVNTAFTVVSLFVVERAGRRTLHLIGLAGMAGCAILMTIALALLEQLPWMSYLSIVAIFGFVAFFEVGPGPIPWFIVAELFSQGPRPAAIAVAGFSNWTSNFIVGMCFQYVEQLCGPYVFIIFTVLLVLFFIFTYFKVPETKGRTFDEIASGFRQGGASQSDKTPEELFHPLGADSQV

[2] = molecular target: Hexose transporter 1 (Plasmodium falciparum) (UniProt O97467); assay: ST_JUDE_LEISH: Cytotoxicity at 2uM final concentration against transgenic Leishmania Mexicana promastigotes LmPfHT that are glucose transport deficient and complemented with the Plasmodium falciparum hexose transporter. Activity is measured by DNA content using SYBR green in vitro
[3] = molecular target: Glucose transporter (Leishmania mexicana) (UniProt O61059); assay: ST_JUDE_LEISH: Cytotoxicity at 2uM final concentration against transgenic Leishmania Mexicana promastigotes LmGT2 that are glucose transport deficient and complemented with the L. Mexicana glucose transporter 2. Activity is measured by DNA content using SYBR green in vitro

Structure (SMILES): Cc1cc2nc(-c3cccc(C(=O)NC4CCN(Cc5ccccc5)CC4)c3)[nH]c2cc1C
- inhibition [1]: 1.16%
- inhibition [2]: 1.99%
- inhibition [3]: 1.84%

Structure (SMILES): CN(C)CCNCc1ccc(-c2ccc(-c3nc4cc(F)ccc4[nH]3)cc2)cc1
- inhibition [1]: 9.57%
- inhibition [2]: 7.88%
- inhibition [3]: 5.4%

Structure (SMILES): COc1ccc2nccc([C@@H](O)CN3CCC(NC(=O)C(c4cc5ccccc5o4)N4CCC(Cc5ccccc5)CC4)CC3)c2c1 (stereo partly specified)
- inhibition [1]: 5.02%
- inhibition [2]: 3.03%
- inhibition [3]: 2.23%

Structure (SMILES): NC(=O)c1cnc2ccc(-c3cncs3)cc2c1Nc1ccc(F)c(Cl)c1
- inhibition [1]: 1.94%
- inhibition [2]: 2.75%
- inhibition [3]: 1.95%

Structure (SMILES): O=C(Nc1ccc(OC2CCN(Cc3ccc(F)cc3)CC2)c(Cl)c1)c1ccccc1
- inhibition [1]: -3.58%
- inhibition [2]: 0.82%
- inhibition [3]: 6.06%

Structure (SMILES): O=C(Cc1ccccc1)NC(c1ccco1)c1cc(Cl)c2cccnc2c1O (stereo unspecified)
- inhibition [1]: -0.34%
- inhibition [2]: -0.27%
- inhibition [3]: -0.18%

Structure (SMILES): Cn1ccc(-c2cccc(Nc3ccnc4cc(-c5nccs5)ccc34)c2)n1
- inhibition [1]: -0.21%
- inhibition [2]: 0.32%
- inhibition [3]: -0.17%

Structure (SMILES): O=C(Nc1ccc(-c2ccccc2)cc1)Nc1cccc(OCCN2CCCC2)c1
- inhibition [1]: 7.09%
- inhibition [2]: 4.18%
- inhibition [3]: 4%

Structure (SMILES): CCCCN1CCN(CCCNc2c3ccccc3nc3ccccc23)CC1
- inhibition [1]: 68%
- inhibition [2]: 80%
- inhibition [3]: 55.3%

Structure (SMILES): CCOc1ccc(-c2nonc2NC(=O)c2ccc(Cl)cc2)cc1OCC
- inhibition [1]: 4.45%
- inhibition [2]: 4.43%
- inhibition [3]: 4.61%

Structure (SMILES): Cc1cc(C)cc(OCC(O)CN(Cc2cc(Cl)cc(Cl)c2)C(=O)Nc2ccccc2Cl)c1 (stereo unspecified)
- inhibition [1]: 2.01%
- inhibition [2]: 1.42%
- inhibition [3]: -7.19%

Structure (SMILES): COc1ccc(CNCc2cccc(-c3cccc(-c4nc5ccccc5[nH]4)c3)c2)cc1
- inhibition [1]: 7.86%
- inhibition [2]: 4.28%
- inhibition [3]: 3.04%

Structure (SMILES): Cc1noc(C)c1-c1ccc2c(Nc3ccccc3C(C)(C)C)c(C(=O)NCc3cccc4ccccc34)cnc2c1
- inhibition [1]: 2.41%
- inhibition [2]: 2.01%
- inhibition [3]: 0.05%

Structure (SMILES): O=C(Nc1cccc(F)c1)NC1CCN(c2ccnc3cc(Cl)ccc23)C1 (stereo unspecified)
- inhibition [1]: 2.72%
- inhibition [2]: 2.74%
- inhibition [3]: 4.22%

Structure (SMILES): O=c1cc(NCCCNCc2ccc(Cl)c(Cl)c2)[nH]c2cc(F)cc(F)c12
- inhibition [1]: 3.21%
- inhibition [2]: 2.15%
- inhibition [3]: 3.08%

Structure (SMILES): Cc1cccc2nc(-c3cccc(-c4ccc(NC(=O)C5CCN(C)CC5)cc4)c3)[nH]c12
- inhibition [1]: 5.38%
- inhibition [2]: 2.27%
- inhibition [3]: 7.2%

Structure (SMILES): CN(C(=O)/C=C/c1ccccc1F)C1CCN(CCCCCNC(=O)/C=C/c2ccc(Cl)c(Cl)c2)CC1
- inhibition [1]: 5.19%
- inhibition [2]: 4.23%
- inhibition [3]: 5.34%

Structure (SMILES): O=C(C=Cc1ccc(Cl)c(Cl)c1)NCCCCCN1CCC(c2n[nH]c3ccccc23)CC1
- inhibition [1]: 1.5%
- inhibition [2]: 2.15%
- inhibition [3]: 1.44%

Structure (SMILES): COc1cccc(CN2CCCC(OC(c3ccccc3)c3ccccc3)C2)c1O (stereo unspecified)
- inhibition [1]: 1%
- inhibition [2]: -1.82%
- inhibition [3]: 0.05%

Structure (SMILES): O=C(NCCCCCN1CCC(c2c[nH]c3ccccc23)CC1)Nc1ccc(Cl)c(Cl)c1
- inhibition [1]: -1%
- inhibition [2]: -1.05%
- inhibition [3]: 1.89%

Structure (SMILES): Cc1cccc(NC(=O)c2cnc(N3CCN(c4ccncc4)CC3)c(Cl)c2)c1
- inhibition [1]: 23.2%
- inhibition [2]: 19.8%
- inhibition [3]: 6.53%

Structure (SMILES): CN1CCC(C(=O)N(Cc2ccc(-c3ccc(CNCCc4ccccc4)cn3)cc2)C2CCN(Cc3ccccc3)CC2)CC1
- inhibition [1]: 0.71%
- inhibition [2]: 1.1%
- inhibition [3]: -0.74%

Structure (SMILES): FC(F)(F)c1ccc2[nH]c(-c3ccc(-c4cccc(CN5CCN(c6ccncc6)CC5)c4)cc3)nc2c1
- inhibition [1]: 64.9%
- inhibition [2]: 53.5%
- inhibition [3]: 9.81%

Structure (SMILES): CCOc1ccccc1CNc1nccc(NCc2ccc(Cl)cc2Cl)n1
- inhibition [1]: 31.3%
- inhibition [2]: 21.2%
- inhibition [3]: 9.92%

Structure (SMILES): CCCC1N=C(N)N=C(N)N1c1ccc(OC)cc1 (stereo unspecified)
- inhibition [1]: 1.53%
- inhibition [2]: -0.34%
- inhibition [3]: 1.56%

Structure (SMILES): CN1CCCN(Cc2ccc(-c3cccc(NC(=O)c4cccc(C#N)c4)c3)cc2)CC1
- inhibition [1]: 8.55%
- inhibition [2]: 4.85%
- inhibition [3]: 5.62%

Structure (SMILES): COc1cc(Cc2cnc(N)nc2N)cc(OC)c1OCCCCC(=O)O
- inhibition [1]: -0.54%
- inhibition [2]: 0.53%
- inhibition [3]: 0.75%

Structure (SMILES): Cn1ncc2ccc(Nc3nccc(-c4ccc5c(c4)c(N)nn5C)n3)cc21
- inhibition [1]: 93.3%
- inhibition [2]: 97.5%
- inhibition [3]: 93.8%

Structure (SMILES): Cc1noc(=O)c2ccc(NC(=O)C(O)(CSc3ccccc3)CC(C)C)cc12 (stereo unspecified)
- inhibition [1]: 6.92%
- inhibition [2]: 4.78%
- inhibition [3]: 3.58%

Structure (SMILES): Cc1cc(N2CCCC2)nc(Nc2ccc(NC(=O)c3ccco3)cc2)n1
- inhibition [1]: 0.47%
- inhibition [2]: 3.07%
- inhibition [3]: -0.1%

Structure (SMILES): COc1ccccc1/C=C/C(=O)N(C)C1CCN(CCCCCNC(=O)/C=C/c2ccc(Cl)c(Cl)c2)C1 (stereo unspecified)
- inhibition [1]: 1.67%
- inhibition [2]: 1.04%
- inhibition [3]: 0.34%

Structure (SMILES): Cn1c(/C=C/C(=O)NC2CCC(CCN3CCc4ccc(C#N)cc4CC3)CC2)cc2ccccc21 (stereo unspecified)
- inhibition [1]: 2.51%
- inhibition [2]: 4.9%
- inhibition [3]: 3.48%

Structure (SMILES): COc1ccccc1CNc1nc(Nc2ccccc2C)nc2ccccc12
- inhibition [1]: 38.4%
- inhibition [2]: 54.5%
- inhibition [3]: 14.4%

Structure (SMILES): COc1ccc2nccc([C@@H](O)CN3CCC(NC(=O)/C=C/c4cccc(-c5ccccc5)c4)CC3)c2c1
- inhibition [1]: 7.76%
- inhibition [2]: 6.73%
- inhibition [3]: 0.36%

Structure (SMILES): Cc1cccc2nc(-c3ccc(-c4cccc(CNCc5ccccc5)c4)s3)[nH]c12
- inhibition [1]: -1.26%
- inhibition [2]: -0.6%
- inhibition [3]: -0.69%

Structure (SMILES): Cn1c(Cc2ccccc2)nnc1Sc1ccc(C#N)c([N+](=O)[O-])c1
- inhibition [1]: 3.85%
- inhibition [2]: 1.84%
- inhibition [3]: -3.07%

Structure (SMILES): Cc1cc(-c2ccc(S(=O)(=O)Nc3cc4c(cc3OC(C)C)CCN(C)CC4)cc2)ccc1Cl
- inhibition [1]: -2.82%
- inhibition [2]: -1.99%
- inhibition [3]: -2.35%
